Consider 101 compounds from PubChem BioAssay AID1578 (Sanford-Burnham Center for Chemical Genomics, 2009).

As a reminder, the inhibition is the drop in the measured response relative to a control, in per cent.

The campaign covered roughly 290,000 compounds. About 3,000 (1%) were called active. The full list was thinned out, with actives kept by preference. Values without a mark were called inactive. No stated cut-off is given here; in the data, active means inhibition mostly above about 36% (no sharp cut-off); inactive means mostly below about 34%.

A short description of this test: inhibition of NOD1-driven NF-kB reporter – cell-based, luminescence, uHTS, primary screen (AID 1578).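 Further: HEK-293T reporter cells stimulated with the NOD1 agonist gamma-tri-DAP.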 The note with it: NOD1-driven NF-kB luciferase reporter cells, at 4 µM, stronger effect = higher value. In general terms: Reporter assays use an easily measured gene product as a stand-in for the process of interest.
As to `C=CCn1cc(C(=O)OCC)c(=O)c2cc(F)c(F)cc21`, the inhibition is 2.3%.

Take `Cc1ccc2c(=O)cc(C(=O)NC3CCS(=O)(=O)C3)oc2c1` (stereo unspecified): the inhibition is -12%.

For the compound `O=c1c2sc3nc(N4CCOCC4)c4c(c3c2ncn1CCc1ccccc1)CCCC4`, the inhibition is 45.8%.

Regarding `Cc1ccc2cc(C#N)c(NCc3ccco3)nc2c1`, the inhibition is -2.1%.

With `CC(=O)n1c2ccccc2c2ccccc21`, the inhibition is 11.7%.

As for `NS(=O)(=O)c1ccc(NC(=S)Nc2ccn(Cc3cccc4ccccc34)n2)cc1`, the inhibition is 56.6% (active).

As for `Cn1cnc([N+](=O)[O-])c1Sc1nnc(-c2cccnc2)n1C`, the inhibition was -5.6%.

With `COc1ccc(Cn2c(C)c(C)c(C#N)c2NC(=O)Nc2ccc(F)cc2)cc1`, the inhibition is -50%.

Consider `O=c1cc(C(F)F)oc2c1ccc1ccccc12`, for which the inhibition was 27.3%.

Turning to `CSCCOC(=O)C1=C(C)NC(=O)NC1c1ccc2c(c1)OCO2` (stereo unspecified), the inhibition was -24.6%.

Consider `CC(C)c1ccc(Nc2nc(Cl)nc(Cl)n2)cc1`, for which the inhibition is -33%.

With `CC(C)(C)n1nc2c(c1NC(=O)c1cc(Cl)ccc1[N+](=O)[O-])CS(=O)(=O)C2`, the inhibition is 19.5%.

As to `COc1cc(/C=N/O)cc(Br)c1OS(=O)(=O)c1ccc(C)cc1`, the inhibition was 78% (active).

For the compound `Nc1nc(=S)[nH]c2c1C1(CCCC1)Cc1ccccc1-2`, the inhibition is 14.3%.

Regarding `COc1ccc(NC(=O)Cc2c(C)n(C(=O)c3ccc(Cl)cc3)c3ccc(OC)cc23)cc1`, the inhibition is -13.3%.

As for `CN(C(=O)COc1ccccc1C(=O)NCCc1ccccc1)c1ccccc1`, the inhibition is -33.9%.

On to `[O-]/[N+](=C/c1ccc(F)cc1)c1ccc(Cl)cc1`, for which the inhibition is -85.9%.

On to `COc1cc(/C=N/NC(=O)CCOc2ccccc2C)cc(Br)c1O`, for which the inhibition is -26.7%.

As to `C=CCN1C(=O)C(CC(=O)O)SC1=Nc1ccc(N=Nc2ccccc2)cc1` (stereo unspecified), the inhibition is -20.5%.

As for `COc1ccc(NC(=O)c2cc([N+](=O)[O-])ccc2O)cc1`, the inhibition is 99.1% (active).

`CCOC(=O)c1cnc(N2CCN(c3ccccc3)CC2)[nH]c1=O`: the inhibition is 1.6%.

Turning to `COc1ccc2cc(CO)c(Cl)nc2c1`, the inhibition was -28.1%.

For the compound `CC(C)(C)c1ccc(Oc2ccc(N)cn2)cc1`, the inhibition was 65.9% (active).

On to `CCOC(=O)C1C(=O)NC(c2ccccc2)=NC1c1cccc(Br)c1` (stereo unspecified), for which the inhibition was -36.5%.

Take `COc1cc(Br)cc(/C=C/c2ccc3cccc(O)c3n2)c1OC`: the inhibition was 23%.

As for `CNC(=O)NC(=O)COC(=O)CCCOc1ccc(OC)cc1`, the inhibition is 4.1%.

Regarding `CN1CCN(S(=O)(=O)c2cccc(C(=O)N(c3ccccn3)C3CCCCC3)c2)CC1`, the inhibition was -0.4%.

As for `COc1ccc(C2(C)NC(=O)N(CC3CCCCC3)C2=O)cc1` (stereo unspecified), the inhibition is 1.3%.

`Fc1ccc(NC(=S)Nc2cccnc2)c(F)c1F`: the inhibition is -19.1%.

Take `Cc1ccc(C(=O)Cn2c(C)cc(C)c(C#N)c2=O)cc1`: the inhibition is -3.5%.

In the case of `COc1cccc(CNC(=O)CCC(=O)N2CCSc3ccccc32)c1OC`, the inhibition was 5.1%.

As to `Cn1c(N)c(C(=O)COC(=O)c2ccc(Cl)c(S(=O)(=O)N3CCCC3)c2)c(=O)n(C)c1=O`, the inhibition is 14.5%.

On to `O=C(C#Cc1ccccc1)c1ccc([N+](=O)[O-])cc1`, for which the inhibition was 38.4%.

With `COC(=O)c1cccc(NC(=O)C2COc3ccccc3O2)c1` (stereo unspecified), the inhibition is -42.9%.

As for `CC(=O)c1ccc(NC(=O)CCc2nnc3ccc(N4CCC5(CC4)OCCO5)nn23)cc1`, the inhibition was -15.6%.

Consider `CCSC1=C(C#N)C(c2ccccc2Cl)C(C(=O)c2cccs2)C(O)(C(F)(F)F)N1` (stereo unspecified), for which the inhibition is 64.5% (active).

With `CC1(C)SC(=S)N(/N=C/c2ccccc2O)C1N(O)C(=O)Nc1ccccc1` (stereo unspecified), the inhibition is -1.1%.

For the compound `CC1CSc2ccccc2NC1=S` (stereo unspecified), the inhibition was -19.1%.

Take `O=C(c1ccco1)N1CCN(c2nc(C3CC3)nc3c2nnn3Cc2ccccc2Cl)CC1`: the inhibition is 44.4% (active).

Consider `COCCCNCCCCOc1cccc(Br)c1`, for which the inhibition is -2.3%.

On to `CCOc1ccc(NC(=O)COC(=O)Cc2ccc(S(=O)(=O)N3CCOCC3)s2)cc1`, for which the inhibition was 5.1%.

As for `CCOc1cccc(N2C(=O)CC(NCc3ccc(S(N)(=O)=O)cc3)C2=O)c1` (stereo unspecified), the inhibition was -9.2%.

In the case of `O=C(N/N=C(/CC(=O)c1cccs1)C(F)(F)F)c1ccc(O)cc1`, the inhibition is -19.9%.

As for `O=C1NC(=O)C2C1C(c1ccccc1)N1C3C(=O)NC(=O)C3C(c3ccccc3)N21` (stereo unspecified), the inhibition is 6.2%.

With `O=C(O)c1ccc2c(c1)ncn2C1CCCCC1`, the inhibition was -10.3%.

`O=C(NCC1CCCO1)c1ccc(Oc2ccc([N+](=O)[O-])cc2)cc1` (stereo unspecified): the inhibition is 42.4% (active).

Regarding `Cc1nn(Cc2ccc(C(=O)N3CCN(C(=O)c4ccco4)CC3)o2)c(C)c1[N+](=O)[O-]`, the inhibition was -22.1%.

Consider `CCOc1cc(C2/C(=C(/O)c3ccc(OC)cc3)C(=O)C(=O)N2CC2CCCO2)ccc1O` (stereo unspecified), for which the inhibition is -1.7%.

Turning to `COC(=O)CCCCC1SCC2NC(=O)NC21O` (stereo unspecified), the inhibition is -2.5%.

On to `COC(=O)c1c(C)n(-c2ccc(C)cc2)c2ccc(O)cc12`, for which the inhibition is 18.7%.

As to `O=C(O)c1cc(-c2ccco2)nc2ccccc12`, the inhibition was -13.5%.

Regarding `COC1(OC)C(/C=C/c2ccc(Cl)cc2)C(C#N)(C#N)C1(OC)OC` (stereo unspecified), the inhibition was 62.6% (active).

Consider `N/C(=N\OCc1ccc([N+](=O)[O-])cc1)c1ccccn1`, for which the inhibition is 88.4% (active).

For `Oc1ccc(Br)cc1C=Nc1ccc2c3c(cccc13)CC2`, the inhibition was 101% (active).

On to `Cc1c(NS(=O)(=O)c2ccc3c(c2)NC(=O)CC(=O)N3)cccc1[N+](=O)[O-]`, for which the inhibition is -6.1%.

For `CC1c2[nH]c3ccccc3c2C[C@H]2C(=O)N(CCO)CC(=O)N12` (stereo partly specified), the inhibition was -2.7%.

For `CCCCOCCCNC1=NCCCCC1`, the inhibition was -5.9%.

For `FC(F)(F)Oc1ccc(NC(=S)Nc2ccccc2N2CCOCC2)cc1`, the inhibition is 4.5%.

In the case of `CCCCN(c1ccccc1)c1ncnc2nc[nH]c12`, the inhibition was 36.9%.

For `O=C1C2C3C=CC(CO)(O3)C2C(=O)N1c1ccccc1-c1ccccc1` (stereo unspecified), the inhibition is 72.3% (active).

`O=C1c2ccccc2-c2c1cccc2C(=O)N1CCCCCC1`: the inhibition was 0.4%.

Consider `O=C(NCCN1C(=O)S/C(=C\c2ccc(Cl)cc2)C1=O)c1ccc(F)c(S(=O)(=O)N2CCOCC2)c1`, for which the inhibition was -0.6%.

Consider `CC(=O)N1N=C2/C(=C/c3ccccc3)CCCC2C1c1ccccc1` (stereo unspecified), for which the inhibition was 79.9% (active).

As to `COc1ccccc1CNCc1cccc(Oc2ccccc2)c1`, the inhibition was -7.9%.

As to `O=C1C=C(c2cccs2)C[C@H](c2ccccc2)[C@H]1n1nnc([N+](=O)[O-])n1`, the inhibition is 42.1%.

As to `CCCC(c1nnnn1Cc1cccs1)N1CCN(C2CCCC2)CC1` (stereo unspecified), the inhibition is -49.9%.

Regarding `Cc1ccc(C2C(/C=C3/SC(=S)NC3=O)=C(c3cccs3)Oc3ccccc32)cc1` (stereo unspecified), the inhibition was 88% (active).

On to `COc1ccc(OC)c2sc(NC(=O)c3ccc(S(=O)(=O)N(C)C)cc3)nc12`, for which the inhibition is -12.2%.

Turning to `COC(=O)CN1C(=S)N(c2ccc(Cl)cc2)C(=O)C1CC(=O)Nc1ccccc1` (stereo unspecified), the inhibition was -29.4%.

On to `COc1cc(-c2noc(C)c2-c2ccc3[nH]ccc3c2)cc(OC)c1OC`, for which the inhibition is 33.3%.

Turning to `CCCc1nnc(SCC(=O)O)n1CC`, the inhibition was -9.2%.

In the case of `CC(C)(C)c1cnnn1-c1ccc(C(=O)CCl)cc1`, the inhibition was 77.3% (active).

As for `CCc1ccc(C(C(=O)NC2CCCC2)N(C(=O)/C=C/C(=O)Nc2cc(C)on2)c2ccccc2C)cc1` (stereo unspecified), the inhibition was 76.7% (active).

Turning to `CCCc1ccc(-c2ccc(/C=C/C(=O)O)cc2)nc1`, the inhibition is 76.4% (active).

In the case of `O=C(CSc1ccc2c(c1)OCCO2)Nc1ccc(N2CCOCC2)cc1`, the inhibition was -37.2%.

For the compound `O=C(c1ccncc1)N1CCc2ccccc2C1`, the inhibition is -32.9%.

In the case of `COc1ccc2cnn(CCOc3ccccc3)c(=O)c2c1OC`, the inhibition is -63%.

Consider `CCOC(=O)C1CCN(C(=O)CSCc2nc(-c3ccc(OCC)cc3)oc2C)CC1`, for which the inhibition is -2.1%.

As for `Cc1sc2nc(SCC(=O)N(C)Cc3ccccc3)n(-c3ccccc3)c(=O)c2c1C`, the inhibition was 3.3%.

In the case of `COc1ccc(/C=N/c2nc3ccccc3n2C)cc1OC`, the inhibition was -12.1%.

Take `O=C(CS(=O)(=O)c1cn(CC(=O)N2CCCC2)c2ccccc12)Nc1ccccc1`: the inhibition was -8.1%.

For the compound `CCN(CC)S(=O)(=O)c1cc([N+](=O)[O-])ccc1NNC(=O)Nc1ccc(Cl)c(Cl)c1`, the inhibition is 83.8% (active).

Take `COc1ccc(OC)c(S(=O)(=O)N2CCN3CCCC3C2)c1` (stereo unspecified): the inhibition is -16.6%.

On to `Cc1ccc2c(c1)C(=O)CC(c1ccc3c(c1)OCCO3)O2` (stereo unspecified), for which the inhibition was -0.6%.

For the compound `CCc1ccc(-c2cn3nc(C)c(C)nc3n2)cc1`, the inhibition is 76.1% (active).

For the compound `CN(Cc1nc2ccccc2[nH]1)Cc1nc(CC2CC2)no1`, the inhibition was -48.9%.

Consider `CC(=O)N1c2ccc(S(=O)(=O)N3CCC(C(=O)Nc4ccccn4)CC3)cc2CC1C` (stereo unspecified), for which the inhibition is -41.4%.

Consider `O=C(Nc1ccon1)c1ccc(S(=O)(=O)N2CCOCC2)cc1`, for which the inhibition was -5.1%.

On to `Cc1ccccc1N1C(=O)CC(c2c[nH]c3ccccc23)C1=O` (stereo unspecified), for which the inhibition was -3.6%.

Turning to `COc1ccc([N+](=O)[O-])cc1Nc1ncnc2ccccc12`, the inhibition is -1.9%.

For `O=S(=O)(Nc1cc(Sc2cccc3cccnc23)c(O)c2ccccc12)c1ccccc1`, the inhibition is 109% (active).

With `CC(C)Nc1nc(Cl)nc(N(C#N)CN2C(=O)c3ccccc3S2(=O)=O)n1`, the inhibition was -4.8%.

With `COc1cc(NC(=O)COc2ccc(-n3ccnc3)cc2)cc(OC)c1`, the inhibition was 39.3%.

In the case of `CCOC(=O)N1CCc2c(sc(NC(=O)c3ccc(Cl)s3)c2C(N)=O)C1`, the inhibition was 85.3% (active).

Turning to `Cc1ccc(NC(=O)CSc2nnc(C)n2CC2CCCO2)cc1` (stereo unspecified), the inhibition was -27.7%.

Take `COc1cc(/C=C2\SC(=S)NC2=O)ccc1OS(=O)(=O)c1ccccc1`: the inhibition was 4.1%.

As for `O=[N+]([O-])c1ccc(Cl)c(/C=N/n2c(COc3ccccc3)n[nH]c2=S)c1`, the inhibition is -22%.

With `COc1cccc(-c2nc(CS(=O)CC(=O)NCc3ccccc3)c(C)o2)c1` (stereo unspecified), the inhibition is -4.3%.

For the compound `N#Cc1cc2ccccc2nc1SCC(=O)NC1CC1`, the inhibition was -32.4%.

With `Cc1cccc(C)c1OCCNC(=O)c1ccc2ccccc2n1`, the inhibition is 53.9%.

As for `O=C(CCn1nnc2ccccc21)N1CCN(c2ccccc2)CC1`, the inhibition was 7.2%.
